Each structure is given as a SMILES string. Compounds without any hit were thinned out: in the full panel of roughly 83,000, 20% have a hit.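 Cells were grown in 96-well plates and exposed to the test compound at a single concentration for 48 hours; results are reported as percent growth, with values below 10 considered active.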 Unmarked numbers belong to inactive results. Calls of active or inactive are those of the source.

Test systems include SR leukemia; RPMI-8226 leukemia; OVCAR-8 ovarian; OVCAR-5 ovarian; OVCAR-4 ovarian; SK-OV-3 ovarian; IGROV1 ovarian; OVCAR-3 ovarian; HS 578T breast; NCI/ADR-RES ovarian.
Test in all cases: NCI-60 one-dose screen, 48 h (100 = growth as untreated, 0 = no growth, -100 = all killed)
Common to all, as to details: 10 µM unless noted

Turning to `CC(N)C(=O)NNc1n[nH]c(=S)n1N` (stereo not given), the growth in the assay with SR leukemia was 103%; in the assay on RPMI-8226 leukemia, 104%; in the assay on OVCAR-8 ovarian, 100%; in the assay with OVCAR-5 ovarian, 92.9%; in the assay on OVCAR-4 ovarian, 105%; in the assay on SK-OV-3 ovarian, 109%. Moreover, the growth in the assay with IGROV1 ovarian was 98.8%; in the assay with OVCAR-3 ovarian, 97.6%; with HS 578T breast, 88.2%; in the assay on NCI/ADR-RES ovarian, 99.9%.

As for `O=S(=O)(c1ccccc1)N1CCCc2ccccc21`, the growth in the assay on SR leukemia was 103%; in the assay with RPMI-8226 leukemia, 93.1%; in the assay with OVCAR-8 ovarian, 99%; in the assay with OVCAR-5 ovarian, 103%; with OVCAR-4 ovarian, 113%; in the assay on SK-OV-3 ovarian, 105%. The growth in the assay with IGROV1 ovarian is 99.5%; in the assay with OVCAR-3 ovarian it was 102%; in the assay on HS 578T breast it was 93.2%; with NCI/ADR-RES ovarian, 107%.

Take `COc1cc2nc(-c3ccc(C(F)(F)F)cc3)cc(OCCN3CCCC3)c2cc1OC`: the growth with SR leukemia is 29.9%; in the assay with RPMI-8226 leukemia, 55.9%; in the assay on OVCAR-8 ovarian it was 91%; in the assay on OVCAR-5 ovarian it was 67.6%; with OVCAR-4 ovarian, 94.9%; in the assay on SK-OV-3 ovarian, 86.3%. For the same molecule, the growth in the assay on IGROV1 ovarian was 60.9%; in the assay with OVCAR-3 ovarian, 97.3%; in the assay on HS 578T breast it was 79.8%; in the assay on NCI/ADR-RES ovarian, 72.9%.

As for `O=C(Nc1ccc2ncnc(Nc3ccc(Oc4cccc(F)c4)c(Cl)c3)c2c1)c1ccc(CNCCO)cc1`, the growth with SR leukemia was 5.98% (active); in the assay with RPMI-8226 leukemia, 6.61% (active); in the assay on OVCAR-8 ovarian, 31.5%; in the assay with OVCAR-5 ovarian, 78.1%; in the assay on OVCAR-4 ovarian it was 7.6% (active); in the assay with SK-OV-3 ovarian, 29.5%. Moreover, the growth in the assay on IGROV1 ovarian was 9.12% (active); in the assay with OVCAR-3 ovarian, 45.7%; with HS 578T breast it was 51.3%; in the assay on NCI/ADR-RES ovarian it was 76.9%.

Consider `CCCCCCCCCCN=C(N)N=C(N)N`, for which the growth in the assay with SR leukemia is 37.8%; in the assay with RPMI-8226 leukemia, 34.8%; in the assay on OVCAR-8 ovarian, 43.5%; in the assay with OVCAR-5 ovarian, 64.1%; with OVCAR-4 ovarian, 44.9%; in the assay with SK-OV-3 ovarian, 52.3%. Besides, the growth in the assay with IGROV1 ovarian was 12.1%; with OVCAR-3 ovarian it was 41.9%; with HS 578T breast it was 55%; with NCI/ADR-RES ovarian, 79.5%.

Take `CCN(CC)CCSCCCNc1c(C)cnc2cc(Cl)ccc12`: the growth with SR leukemia was 30.9%; in the assay on RPMI-8226 leukemia, 83%; with OVCAR-8 ovarian, 93.2%; in the assay with OVCAR-5 ovarian, 98.4%; in the assay on OVCAR-4 ovarian, 86%; in the assay with SK-OV-3 ovarian, 108%. The growth in the assay with IGROV1 ovarian was 85.4%; with OVCAR-3 ovarian, 82.5%; with HS 578T breast it was 102%; in the assay on NCI/ADR-RES ovarian, 82.5%.

For the molecule `CC1(C)CC[C@]2(C(=O)NCC#CCN3CCOCC3)CC[C@]3(C)C(=CC[C@@H]4[C@@]5(C)Cc6c([nH]c7ccccc67)C(C)(C)[C@@H]5CC[C@]43C)[C@@H]2C1`, the growth is 90.9% with SR leukemia; 57.9% with RPMI-8226 leukemia; 90.8% with OVCAR-8 ovarian; 99.6% with OVCAR-5 ovarian; 91% in the assay on OVCAR-4 ovarian; 97.8% with SK-OV-3 ovarian. The growth in the assay with IGROV1 ovarian was 116%; with OVCAR-3 ovarian, 95.1%; in the assay on HS 578T breast it was 107%; in the assay with NCI/ADR-RES ovarian it was 97%.

With `COc1ccc(/C=N/C2=C(C#N)C(c3ccccc3[N+](=O)[O-])c3ccc4ccccc4c3O2)cc1` (stereo not given), the growth in the assay on SR leukemia is 89.4%; in the assay on RPMI-8226 leukemia it was 90.3%; with OVCAR-8 ovarian, 95.1%; in the assay on OVCAR-5 ovarian, 105%; with OVCAR-4 ovarian, 91.5%; in the assay on SK-OV-3 ovarian, 101%. Also, the growth in the assay on IGROV1 ovarian was 54.6%; in the assay with OVCAR-3 ovarian, 77.4%; with HS 578T breast, 95.3%; in the assay with NCI/ADR-RES ovarian it was 95.8%.

Regarding `CC(C)(C)CC(C)(C)Nc1c(-c2ccc(C(F)(F)F)cc2)nc2cnccn12`, the growth in the assay with SR leukemia was 59.8%; in the assay with RPMI-8226 leukemia, 62.9%; in the assay on OVCAR-8 ovarian, 89.2%; in the assay on OVCAR-5 ovarian, 102%; in the assay with OVCAR-4 ovarian it was 79.4%; in the assay with SK-OV-3 ovarian it was 82.7%. The growth with IGROV1 ovarian is 67.4%; with OVCAR-3 ovarian, 84.8%; in the assay with HS 578T breast, 102%; in the assay on NCI/ADR-RES ovarian, 81.9%.

For `COc1c(Cl)cc(Cl)c2ccc(C=C3C(=O)N(C)C(=O)N(C)C3=O)nc12`, the growth with SR leukemia was 93.2%; in the assay with RPMI-8226 leukemia, 102%; in the assay with OVCAR-8 ovarian, 111%; in the assay with OVCAR-5 ovarian, 111%; in the assay on OVCAR-4 ovarian it was 104%; in the assay on SK-OV-3 ovarian, 101%. The growth in the assay on IGROV1 ovarian was 114%; in the assay with OVCAR-3 ovarian, 104%; in the assay with HS 578T breast, 104%; with NCI/ADR-RES ovarian it was 106%.

On to `COc1cc(C2CC(c3cccc(Nc4ccncc4)c3)=NN2c2cc(Cl)cc(Cl)c2)cc(OC)c1OC` (stereo not given), for which the growth in the assay on SR leukemia is 0.528% (active); in the assay with RPMI-8226 leukemia, -13.7% (active); with OVCAR-8 ovarian, -8.55% (active); in the assay on OVCAR-5 ovarian it was 65.1%; in the assay on OVCAR-4 ovarian, 6.43% (active); in the assay on SK-OV-3 ovarian it was 76.2%. Further, the growth in the assay with IGROV1 ovarian is -2.86% (active); with OVCAR-3 ovarian it was 3.71% (active); in the assay with HS 578T breast it was 0.285% (active); in the assay on NCI/ADR-RES ovarian, 51.4%.

`COc1ccc2nc(N=Nc3c(O)ccc4ccccc34)sc2c1`: the growth in the assay with SR leukemia was 16.6%; with RPMI-8226 leukemia, 38.1%; with OVCAR-8 ovarian, 24.3%; in the assay with OVCAR-5 ovarian, 55.3%; in the assay with OVCAR-4 ovarian it was 28.3%; in the assay on SK-OV-3 ovarian it was 38.2%. Moreover, the growth in the assay on IGROV1 ovarian is 22.4%; with OVCAR-3 ovarian it was 34.9%; in the assay with HS 578T breast it was 83%; with NCI/ADR-RES ovarian, 9.35% (active).

On to `CSc1nc(O)c(-c2ccccc2)c(=O)[nH]1`, for which the growth was 96% in the assay on SR leukemia; 102% in the assay on RPMI-8226 leukemia; 101% in the assay on OVCAR-8 ovarian; 97.5% with OVCAR-5 ovarian; 108% with OVCAR-4 ovarian; 116% in the assay on SK-OV-3 ovarian. In addition, the growth was 104% with IGROV1 ovarian, 120% in the assay with OVCAR-3 ovarian, 110% in the assay on HS 578T breast and 106% in the assay with NCI/ADR-RES ovarian.

For the origin of these results see PubChem BioAssay (NCI).
